Screening data deposited in PubChem by National Center for Advancing Translational Sciences (NCATS).
HP1b binding inh: HTS for Inhibitors of HP1-beta Chromodomain Interactions with Methylated Histone Tails. AlphaScreen HP1-beta / biotin-H3K9me3 peptide binding. Chromobox protein homolog 1 (Homo sapiens), P83916. Potency, µM (titrated, usually from 114 µM), for inactives: at the top dose activity change, negative = inhibition, usual class: inhibitors. 390,000 tested, 0.56% active; note: potency is the fitted concentration of half-maximal effect; nearly all actives have a fitted effect of over 70% in size
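Compound inhibition of the preformed complex between 50 nM HP1-beta and 50 nM biotinylated H3K9me3 peptide was read by AlphaScreen. Buffer was PBS pH 7.4 with 0.01% Tween-20. Incubations ran 30 min at room temperature, with 10 ug/mL donor/acceptor beads.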
Six1-Eya2 blk: qHTS Assay for Inhibitors of the Six1/Eya2 Interaction | AID 651725, 2012 | AlphaScreen GST-Six1/His-Eya2 binding, biochemical; stronger effect = lower value | Homeobox protein SIX1 (Homo sapiens) + Protein phosphatase EYA2 (Homo sapiens), … | activity change, % (no concentration beside the values) | 360,000 tested, 0.56% active; in the data active = activity change below about -65%; inconclusive = mostly about -30% to -63%; note: % is set by controls: 0 for no effect and ±100 for the full control effect
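Homogeneous AlphaScreen proximity assay pairing GST-Six1 with His-tagged Eya2 (added as 5X mix: 250 nM and 500 nM) in 50 mM Tris pH 8.0, 300 mM NaCl, 1 mM TCEP. Glutathione donor and nickel acceptor beads; 1 h, 37 °C, dark.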
JMJD2A Tudor inh: qHTS Assay for Inhibitors of JMJD2A-Tudor Domain; Lysine-specific demethylase 4A (Homo sapiens), O75164; AlphaScreen JMJD2A-Tudor / H3K4me3 peptide binding; Potency, µM (highest dose often 114 µM), inactives show top-dose activity change, negative = inhibition, hits mostly inhibitors; 390,000 tested, 4.4% active; note: potency is the fitted concentration of half-maximal effect; % is set by controls: 0 for no effect and ±100 for the full control effect; nearly all actives have a fitted effect of over 50% in size
Target sequence (O75164 whole entry, looked up, the tested form may be a part): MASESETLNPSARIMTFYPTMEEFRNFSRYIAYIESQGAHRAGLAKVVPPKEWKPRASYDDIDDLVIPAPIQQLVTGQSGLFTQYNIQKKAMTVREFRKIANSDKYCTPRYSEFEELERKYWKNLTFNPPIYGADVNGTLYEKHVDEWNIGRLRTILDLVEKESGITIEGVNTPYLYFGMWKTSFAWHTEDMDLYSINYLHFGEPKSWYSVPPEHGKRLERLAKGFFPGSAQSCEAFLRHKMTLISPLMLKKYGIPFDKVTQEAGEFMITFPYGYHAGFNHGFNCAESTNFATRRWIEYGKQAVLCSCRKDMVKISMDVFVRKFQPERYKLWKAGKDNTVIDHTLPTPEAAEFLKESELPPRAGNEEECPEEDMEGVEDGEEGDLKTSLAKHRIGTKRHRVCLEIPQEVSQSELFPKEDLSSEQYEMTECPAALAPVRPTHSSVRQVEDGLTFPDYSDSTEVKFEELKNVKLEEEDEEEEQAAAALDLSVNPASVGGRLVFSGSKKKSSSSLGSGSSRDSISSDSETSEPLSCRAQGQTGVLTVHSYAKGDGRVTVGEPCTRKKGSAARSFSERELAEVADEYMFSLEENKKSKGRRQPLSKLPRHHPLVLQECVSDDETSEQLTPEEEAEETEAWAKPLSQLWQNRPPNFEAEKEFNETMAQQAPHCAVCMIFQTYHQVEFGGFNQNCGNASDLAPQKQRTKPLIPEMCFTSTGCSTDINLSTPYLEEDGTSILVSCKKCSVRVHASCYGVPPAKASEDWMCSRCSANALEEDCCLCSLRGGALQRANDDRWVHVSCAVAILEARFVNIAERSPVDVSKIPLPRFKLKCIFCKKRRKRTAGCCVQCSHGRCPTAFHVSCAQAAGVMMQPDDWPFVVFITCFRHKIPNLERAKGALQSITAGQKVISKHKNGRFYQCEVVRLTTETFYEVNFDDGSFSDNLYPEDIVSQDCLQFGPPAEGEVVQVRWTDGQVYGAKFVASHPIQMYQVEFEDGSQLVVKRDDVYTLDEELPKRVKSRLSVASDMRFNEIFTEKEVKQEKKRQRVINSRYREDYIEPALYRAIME
G9a block: qHTS Assay for Inhibitors of Histone Lysine Methyltransferase G9a | G9a H3K9 monomethylation, AlphaScreen, 2 h | Potency, µM (titrated, usually from 102 µM), inactives show top-dose activity, negative = inhibition, actives largely listed as inhibitors | 350,000 tested, 8.8% active; note: potency is the fitted concentration of half-maximal effect; % is set by controls: 0 for no effect and ±100 for the full control effect; nearly all actives have a fitted effect of over 75% in size
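Using a bead-based AlphaScreen, monomethylated H3K9 product from 2 h room-temperature reactions (G9a 20 nM, peptide 500 nM, SAM 20 uM) was detected with 0.5 ug/mL rabbit anti-H3K9me1 antibody.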
BAZ2B inh: qHTS Assay for Inhibitors of BAZ2B. Bromodomain adjacent to zinc finger domain protein 2B (Homo sapiens), Q9UIF8. AlphaScreen BAZ2B-H3K14Ac peptide displacement. Potency, µM (series often up to 114 µM), inactives show top-dose activity change, negative = inhibition, hits mostly inhibitors. 360,000 tested, 4.4% active; note: potency is the fitted concentration of half-maximal effect; % is set by controls: 0 for no effect and ±100 for the full control effect; nearly all actives have a fitted effect of over 60% in size
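BAZ2B (50 nM) with biotin-H3(5-23)K14Ac peptide (50 nM) in PBS pH 7.4, 0.01% Tween-20, preformed 30 min, then compound 30 min at room temperature; top concentration 110uM. AlphaScreen streptavidin donor/nickel chelate acceptor beads (10 ug/mL final), 20 min dark, signal read.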
CtBP-E1A blk: qHTS Assay for Inhibitors of the CtBP/E1A Interaction; CtBP / adenovirus E1A interaction (AlphaScreen); AlphaScreen GST-E1A/His-CtBP binding, 1536-well; stronger effect = lower value; activity change, % (no concentration beside the values); 340,000 tested, 0.49% active; in the data active = activity change below about -65%; inconclusive = mostly about -30% to -63%; note: % is set by controls: 0 for no effect and ±100 for the full control effect
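Steps: dispense buffer (Tris pH 8.0, NaCl 300 mM, TCEP 1 mM, BSA, Tween 20); add 5X protein mix (GST-E1A, His-CtBP, 125 nM each); pin 23 nL compound; 2 h at 37 °C, dark; add 5X beads (50 ug/mL); 1 h; read.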
* hit, by the source's call; ? = inconclusive; / = no result given; [ ] = remark or other dose. Shown are actives, neighbours in structure and some others; about 10% of the full set was active somewhere. Unless noted, calls come from the whole dose curve; as a rule, active = well fitted inhibition curve with a large enough effect; inconclusive = small, poorly fitted or top-dose-only effect; inactive = no such curve, though single readings can be large or run the other way.

SMILES	HP1b binding inh	Six1-Eya2 blk	JMJD2A Tudor inh	G9a block	BAZ2B inh	CtBP-E1A blk
NCCCC[C@@H]1NC(=O)c2cc([N+](=O)[O-])cc(I)c2SC[C@@H](C(N)=O)NC(=O)[C@H](Cc2ccc(O)cc2)NC1=O	-4%	-8	?	35µM*	?	/
Cc1ccc(/C=C2\SC(=S)N(CCCC(=O)Nc3ccccn3)C2=O)cc1	-11%	-5	?	71µM*	?	-6
COc1ccc(CN2CCN(Cc3ccc(C(F)(F)F)cc3)CC2)c(OC)c1	?	-23	5.6µM*	40µM*	25µM*	/
COc1cc(/C=C2\CC/C(=C\c3cc(OC)c(O)c(OC)c3)C2=O)cc(OC)c1O	?	-8	45µM*	2.5µM*	50µM*	-5
CN(CC(=O)Nc1ccc(Cl)c(C(F)(F)F)c1)C(=O)c1ccc(N2CCOCC2)c([N+](=O)[O-])c1	?	-16	?	32µM*	-36%	?
COc1ccc(C2=NN(C(=O)CCC(=O)O)C(c3cccs3)C2)cc1 (centres undefined)	39%	4	4%	-18%	-6%	-10
Cc1ccc(-c2cn3c(n2)sc2cc(C(=O)NCCC4=CCCCC4)ccc23)c(C)c1	134%	/	43%	40%[59 µM]	9%	/
CC1CCCCN1CC(=O)Nc1ccc(Oc2ccccc2)cc1 (centres undefined)	49%	3	-9%	-6%	1%	0
COc1ccc(-c2[nH]ncc2-c2ccc3c(c2)OCCO3)c(O)c1	2%	-10	?	-4%[59 µM]	?	-6
COc1nc(OC)nc(N2CCC(C(=O)NCc3ccco3)CC2)n1	17%	0	-3%	3%[12.7 µM]	5%	3
NC(=O)c1cc(S(=O)(=O)NC2CCCCC2)co1	45%	4	-3%	-7%	-5%	4
Cc1cccc(Nc2nc(N)c([N+](=O)[O-])c(NCCO)n2)c1	45%	-12	-21%	-6%	-5%	-8
Cc1ccc(S(=O)(=O)NCCC(=O)N2CCN(C/C=C/c3ccccc3)CC2)cc1	12%	0	-14%	10%[12.7 µM]	-1%	/
O=C(O)CC1(CC(=O)NCc2ccc(Cl)cc2)CCCCC1	41%	8	-8%	27%	4%	/
CCN(C(=O)COC(=O)c1ccccc1NCc1ccco1)c1c(N)n(Cc2ccccc2)c(=O)[nH]c1=O	17%	-8	-11%	/	/	0
Cc1ccc(C)c(OCCC(=O)Nc2ccccc2C(=O)NC2CC2)c1	28%[57 µM]	2	-3%	/	/	2
O=[N+]([O-])c1cc(-c2nnc(Nc3ccc(O)cc3)c3ccccc23)ccc1N1CCOCC1	?	?	?	20µM*	?	?
N#Cc1ccccc1NC(=O)C(=O)NCC(c1ccc2c(c1)OCO2)N1CCOCC1 (centres undefined)	5%[57 µM]	/	-15%	-4%[59 µM]	-7%	/
Cc1ccc(C)c(NC(=O)Cn2ncc3c([nH]c4ccccc43)c2=O)c1	18%	/	-5%	0%[59 µM]	3%	/
Cc1cc(O)cc(O)c1C(=O)Cc1cscn1	13%	1	-8%	-46%	-30%	1
COc1ccc(S(=O)(=O)NCc2ccc3c(c2)cc(C)n3C)cc1	-19%	-21	?	71µM*	-36%	-8
C/C(CC(=O)Nc1ccc(N(C)C)cc1)=N\NC(=O)Cc1csc(N)n1	-8%	-23	?	45µM*	?	?
CC1CN(CCOc2ccc(Cl)cc2Cl)CC(C)O1 (centres undefined)	?	1	8.9µM*	?	-37%	2
CN(Cc1cn(Cc2cccc(C(F)(F)F)c2)nn1)C1CN(Cc2cn(Cc3cccc(C(F)(F)F)c3)nn2)S(=O)(=O)C1 (centres undefined)	/	-4	/	/	/	-8
CNC(=S)N1N=C(c2ccc(Br)cc2)CC1c1ccc(N(C)C)cc1 (centres undefined)	?	?	11µM*	7.9µM*	10µM*	-26
SMILES	HP1b binding inh	Six1-Eya2 blk	JMJD2A Tudor inh	G9a block	BAZ2B inh	CtBP-E1A blk
COc1ccc(-c2c(C)nn3c(C(F)(F)F)cc(C)nc23)cc1OC	7%	/	?	-33%[59 µM]	-32%	/
COc1ccc(NC(=O)CN(C)C(=O)c2ccc(N3CCCCC3)c([N+](=O)[O-])c2)cc1	-18%	-8	-34%	50µM*	?	-10
O=C(CN1CCN(C(c2ccccc2)c2ccccc2)CC1)N1CCOCC1	18%	1	18µM*	8.9µM*	50µM*	14
CCn1c(NC(=S)Nc2ccccc2)nc2ccccc21	-14%	1	?	-9%[59 µM]	5.6µM*	-3
O=c1cc(CSc2nnc(-c3cccs3)n2Cc2ccccc2)nc2sc3ccccc3n12	22%	-16	-35%	?	45µM*	-8
O=C(NCCCN1CCOCC1)/C(=C/c1ccc(-c2cccc([N+](=O)[O-])c2)o1)NC(=O)c1ccccc1	/	-13	/	/	/	-1
COCCn1c(SCC(=O)OCc2ccccc2)nc2c1c(=O)[nH]c(=O)n2C	1%	3	-8%	32µM*	-3%	0
C/C=C/c1ccc(OCCN2CCc3ccccc3C2)c(OC)c1	?	-1	0.89µM*	45µM*	?	-6
Cc1nc2nc(SCC(=O)c3ccc([N+](=O)[O-])cc3)[nH]c2cc1Br	0%	0	?	20µM*	4%	4
Cc1c(/C=N/NC(=O)c2ccc(Br)o2)cnn1C	13%	6	-8%	32%	-13%	-1
N#C/C(=C(\O)c1ccco1)c1ccccn1	37%	-16	?	?	-6%	-4
Cc1ccc(C(=O)c2cc3c(cc2N)OCCO3)cc1	-15%	?	50µM*	28µM*	35µM*	-20
CCCCn1c(N)c(N(CC)C(=O)CSCc2c(C)noc2C)c(=O)[nH]c1=O	30%	3	-14%	45µM*	-8%	4
Cc1ccc(-c2cc(C(=O)N3CCN(c4ccc(F)cc4)CC3)c3ccccc3n2)o1	-17%	-20	56µM*	45µM*	40µM*	-23
O=C(COC(=O)Cc1c[nH]c2ccccc12)Nc1ccc(Cl)cc1	/	4	/	/	/	5
CCCCNC(=NCc1cccc(C(F)(F)F)c1)Nc1ccccc1	23%	5	-18%	-12%	0%	5
